In PubChem BioAssay (Tox21):
Results filed as inconclusive are left out. The source made the active and inactive calls. Unless noted, calls come from the whole dose curve.

How the values were obtained:
[1] = Nuclear factor erythroid 2-related factor 2/antioxidant responsive element (Nrf2/ARE) small molecule agonists: qHTS cell viability counter screen in human keratinocytes (AID 1919968; active = well fitted curve in the direction sought with a large enough effect in the repeat runs; an effect the other way counts as inactive or inconclusive; note: nearly all actives have a fitted effect of over 55% in size)
Summary of the method: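 CellTiter-Fluor fluorescence, read 1 h after reagent, gave viability in the same wells as the ARE-luciferase assay. KeratinoSens cells (1,500/well) had 23 h compound exposure at 37 C/5% CO2 following 5 h plating.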

[2] = Nuclear factor erythroid 2-related factor 2/antioxidant responsive element (Nrf2/ARE) small molecule agonists: luciferase reporter gene qHTS assay in human keratinocytes (AID 1919969); note: nearly all actives have a fitted effect of over 35% in size
[3] = target: Gonadotropin-releasing hormone receptor (Homo sapiens) (UniProt P30968); test: Human gonadotropin-releasing hormone receptor (GnRHR) small molecule agonists, calcium flux assay in GnRHR-HEK293 cells (AID 1920063); note: nearly all actives have a fitted effect of over 35% in size
Sequence of Gonadotropin-releasing hormone receptor (Homo sapiens) (P30968 whole entry, looked up): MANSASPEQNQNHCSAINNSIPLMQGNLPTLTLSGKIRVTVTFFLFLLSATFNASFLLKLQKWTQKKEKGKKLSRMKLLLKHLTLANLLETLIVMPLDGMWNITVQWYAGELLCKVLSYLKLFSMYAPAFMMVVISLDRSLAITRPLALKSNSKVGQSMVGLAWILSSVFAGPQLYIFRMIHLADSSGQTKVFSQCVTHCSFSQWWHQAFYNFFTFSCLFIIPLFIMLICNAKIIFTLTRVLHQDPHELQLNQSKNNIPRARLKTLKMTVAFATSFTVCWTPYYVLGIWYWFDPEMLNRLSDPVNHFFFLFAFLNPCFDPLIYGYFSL
Summary of the method: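 Agonist mode: compounds at 15 concentrations, in triplicate, went onto calcium dye-loaded GnRHR-HEK293 cells. Intracellular calcium was then followed as 480/540 nm fluorescence at 1 s intervals over 3 min.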

[4] = target: KiSS-1 receptor (Homo sapiens) (UniProt Q969F8); test: Human kisspeptin (KISS1R) small molecule agonists, calcium flux assay in KISS1R-HEK293 cells (AID 1920064; active = well fitted curve in the direction sought with a large enough effect in the repeat runs; an effect the other way counts as inactive or inconclusive)
Sequence of KiSS-1 receptor (Homo sapiens) (Q969F8 whole entry, looked up): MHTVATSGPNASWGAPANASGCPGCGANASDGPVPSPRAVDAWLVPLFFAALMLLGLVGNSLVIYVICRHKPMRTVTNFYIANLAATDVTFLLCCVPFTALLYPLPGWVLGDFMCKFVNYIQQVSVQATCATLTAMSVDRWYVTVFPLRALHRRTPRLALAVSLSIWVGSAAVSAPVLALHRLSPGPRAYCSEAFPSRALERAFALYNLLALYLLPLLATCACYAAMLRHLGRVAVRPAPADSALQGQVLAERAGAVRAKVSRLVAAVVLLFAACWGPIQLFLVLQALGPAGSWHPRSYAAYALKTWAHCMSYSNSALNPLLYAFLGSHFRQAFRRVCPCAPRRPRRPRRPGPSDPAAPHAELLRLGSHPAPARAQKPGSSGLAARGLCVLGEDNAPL
Summary of the method: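 Agonist mode: intracellular calcium rise tracked at 1 s intervals over 3 min (480/540 nm) immediately after compound addition to dye-loaded KISS1R-HEK293 stable cells. Each compound tested at 15 concentrations in triplicate.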

[5] = G protein-coupled receptor (GPCR) small molecule agonists, calcium flux assay: HEK293 wild type cell line counter screen (AID 1920065)
Summary of the method: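 Calcium flux counter screen: compound added in agonist mode at 15 concentrations in triplicate to dye-loaded parental HEK293 cells. Fluorescence (480/540) read kinetically for 3 min; ATP served as positive control.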

[6] = p53 small molecule agonists, cell-based qHTS assay with human liver microsomes: qHTS cell viability counter screen (AID 1963579); note: nearly all actives have a fitted effect of over 45% in size
Summary of the method: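 Viability of p53RE-bla cells is measured as CellTiter-Glo luminescence following a 16 h, 37 C incubation with compound, liver microsomes from human donors and NADPH.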

[7] = p53 small molecule agonists, cell-based qHTS assay with rat liver microsomes: qHTS cell viability counter screen (AID 1963580); note: nearly all actives have a fitted effect of over 45% in size
Summary of the method: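 Counter screen for cytotoxicity under metabolic activation: rat liver microsomes and NADPH, 0.5 mg/mL final each, added with compounds to p53RE-bla HCT-116 cells; 16 h at 37 C, then ATP luminescence read.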

[8] = p53 small molecule agonists, cell-based qHTS assay: qHTS cell viability counter screen (AID 1963581); note: nearly all actives have a fitted effect of over 45% in size
Summary of the method: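 Counter screen read by CellTiter-Glo luminescence (ATP content, 30 min at room temperature), run in the same wells as the beta-lactamase reporter read. HCT-116 p53RE-bla cells saw compounds for 16 h at 37 C.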

[9] = target: 5-hydroxytryptamine receptor 2A (Homo sapiens) (UniProt P28223); test: 5-hydroxytryptamine receptor 2A (HTR2A) small molecule antagonists, cell-based qHTS assay (AID 1963586); note: nearly all actives have a fitted effect of over 45% in size
Sequence of 5-hydroxytryptamine receptor 2A (Homo sapiens) (P28223 whole entry, looked up): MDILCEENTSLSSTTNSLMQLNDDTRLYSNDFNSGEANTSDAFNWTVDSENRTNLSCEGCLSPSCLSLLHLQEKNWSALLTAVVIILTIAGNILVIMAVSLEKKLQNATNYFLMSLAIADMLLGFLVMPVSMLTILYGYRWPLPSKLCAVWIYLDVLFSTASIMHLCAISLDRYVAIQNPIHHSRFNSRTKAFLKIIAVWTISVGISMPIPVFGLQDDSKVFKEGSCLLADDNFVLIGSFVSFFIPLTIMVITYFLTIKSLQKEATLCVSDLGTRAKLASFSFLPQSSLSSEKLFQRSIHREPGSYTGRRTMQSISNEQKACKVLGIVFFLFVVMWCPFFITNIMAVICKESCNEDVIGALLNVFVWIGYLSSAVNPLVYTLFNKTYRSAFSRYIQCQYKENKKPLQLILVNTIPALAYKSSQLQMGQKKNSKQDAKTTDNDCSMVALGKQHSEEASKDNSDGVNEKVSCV
Summary of the method: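 CHO cells stably expressing human HTR2A were plated for 18 h at 37 C, then loaded with calcium dye for 1 h. Compounds were preincubated 5 min at room temperature before DOI (4 nM solution) was added. Kinetic fluorescence was read for 3 min.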

[10] = target: 5-hydroxytryptamine receptor 2A (Homo sapiens) (UniProt P28223); test: 5-hydroxytryptamine receptor 2A (HTR2A) small molecule agonists, cell-based qHTS assay (AID 1963587); note: nearly all actives have a fitted effect of over 30% in size
Summary of the method: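 HTR2A-CHO cells, plated 18 h at 37 C/5% CO2, dye-loaded 1 h at 37 C; compounds in DMSO added by pin tool (agonist mode). Intracellular calcium flux read as kinetic fluorescence on FDSS over 2 min at 1 s intervals.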

[11] = target: Muscarinic acetylcholine receptor M1 (Homo sapiens) (UniProt P11229); test: Cholinergic receptor muscarinic 1 (CHRM1) small molecule antagonists, cell-based qHTS assay (AID 1963588); note: nearly all actives have a fitted effect of over 40% in size
Sequence of Muscarinic acetylcholine receptor M1 (Homo sapiens) (P11229 whole entry, looked up): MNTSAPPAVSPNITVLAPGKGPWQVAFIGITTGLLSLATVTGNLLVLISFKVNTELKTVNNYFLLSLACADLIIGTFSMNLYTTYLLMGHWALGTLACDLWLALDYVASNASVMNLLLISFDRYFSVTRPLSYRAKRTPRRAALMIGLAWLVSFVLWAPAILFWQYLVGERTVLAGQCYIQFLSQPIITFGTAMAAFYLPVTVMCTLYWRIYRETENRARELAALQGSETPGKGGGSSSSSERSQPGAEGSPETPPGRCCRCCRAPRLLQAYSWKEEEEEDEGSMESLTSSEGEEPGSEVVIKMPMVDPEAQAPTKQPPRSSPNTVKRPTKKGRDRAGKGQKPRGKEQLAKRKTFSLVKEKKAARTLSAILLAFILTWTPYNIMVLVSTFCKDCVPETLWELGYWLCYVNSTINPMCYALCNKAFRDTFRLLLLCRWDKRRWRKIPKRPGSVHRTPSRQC
Summary of the method: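 Compounds were tested at 15 concentrations in three independent runs. Dye-loaded CHRM1-CHO cells were exposed 5 min at room temperature before stimulation by acetylcholine added at 50nM. Intracellular calcium was read kinetically on FDSS for 3 min.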

[12] = target: Muscarinic acetylcholine receptor M1 (Homo sapiens) (UniProt P11229); test: Cholinergic receptor muscarinic 1 (CHRM1) small molecule agonists, cell-based qHTS assay (AID 1963589); note: nearly all actives have a fitted effect of over 35% in size
Summary of the method: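 Agonist-mode calcium-flux screen: compounds at 15 concentrations, three independent runs, were pin-transferred onto dye-loaded human CHRM1-CHO cells. Fluorescence was then recorded kinetically every second over minutes.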

[13] = cAMP Responsive Elements (CRE) small molecule agonists, cell-based qHTS assay (AID 1963590)
Summary of the method: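 Agonist mode: compound added to CRE-bla HEK 293T cells (2,000/well, 18 h after plating) for 3 h at 37 C/5% CO2. Reporter activity detected via FRET beta-lactamase substrate, 2 h room-temperature loading.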

[14] = cAMP Responsive Elements (CRE) small molecule antagonists, cell-based qHTS assay (AID 1963591; active = well fitted inhibition curve with a large enough effect in the signal ratio in the repeat runs, not every such curve was filed as active; the % refers to the signal ratio)
Summary of the method: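 Antagonist mode: compounds are added alongside the adenylyl cyclase activator NKH477 (0.25 uM final) to CRE-bla HEK293T cells for 3 h. LiveBLAzer FRET substrate, 2 h at room temperature, reports bla expression.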

[15] = target: Beta-2 adrenergic receptor (Homo sapiens) (UniProt P07550); test: Adrenergic beta2 receptor (ADRB2) small molecule antagonists, cell-based qHTS assay (AID 1963592); note: series mostly up to about 92 µM; nearly all actives have a fitted effect of over 50% in size
Sequence of Beta-2 adrenergic receptor (Homo sapiens) (P07550 whole entry, looked up): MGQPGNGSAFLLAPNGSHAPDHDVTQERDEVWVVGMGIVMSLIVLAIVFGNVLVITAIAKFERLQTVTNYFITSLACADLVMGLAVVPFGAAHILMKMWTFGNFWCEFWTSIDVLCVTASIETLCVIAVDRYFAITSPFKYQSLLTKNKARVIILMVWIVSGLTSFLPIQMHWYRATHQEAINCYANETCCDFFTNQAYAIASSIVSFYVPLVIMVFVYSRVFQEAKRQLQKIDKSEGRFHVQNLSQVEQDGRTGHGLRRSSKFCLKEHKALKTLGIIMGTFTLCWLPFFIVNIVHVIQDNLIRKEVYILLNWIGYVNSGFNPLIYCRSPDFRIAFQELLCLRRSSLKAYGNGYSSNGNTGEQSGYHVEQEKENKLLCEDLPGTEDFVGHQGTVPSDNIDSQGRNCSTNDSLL
Summary of the method: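 Assay format: CHO-ADRB2 cells, 18-20hr seeding at 37C/5% CO2, then compound plus 1nM isoproterenol agonist mix for 0.5hr RT. Homogeneous time-resolved fluorescence cAMP detection after 1hr, expressed as 665/615 nm ratio.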

[16] = target: Beta-2 adrenergic receptor (Homo sapiens) (UniProt P07550); test: Adrenergic beta2 receptor (ADRB2) small molecule agonists, cell-based qHTS assay (AID 1963593);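 note: CHO cells stably overexpressing human ADRB2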
Summary of the method: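 CHO cells stably over-expressing ADRB2 were plated overnight at 37C, then dosed with compounds plus a stimulation mix containing 100uM IBMX and 25uM Ro-20-1724 for 0.5hr at room temperature. cAMP was measured by HTRF competition, 1hr.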

[17] = target: D(2) dopamine receptor (Homo sapiens) (UniProt P14416); test: Dopamine D2 receptor (DRD2) small molecule agonists, cell-based qHTS assay (AID 1963594); note: nearly all actives have a fitted effect of over 35% in size
Sequence of D(2) dopamine receptor (Homo sapiens) (P14416 whole entry, looked up): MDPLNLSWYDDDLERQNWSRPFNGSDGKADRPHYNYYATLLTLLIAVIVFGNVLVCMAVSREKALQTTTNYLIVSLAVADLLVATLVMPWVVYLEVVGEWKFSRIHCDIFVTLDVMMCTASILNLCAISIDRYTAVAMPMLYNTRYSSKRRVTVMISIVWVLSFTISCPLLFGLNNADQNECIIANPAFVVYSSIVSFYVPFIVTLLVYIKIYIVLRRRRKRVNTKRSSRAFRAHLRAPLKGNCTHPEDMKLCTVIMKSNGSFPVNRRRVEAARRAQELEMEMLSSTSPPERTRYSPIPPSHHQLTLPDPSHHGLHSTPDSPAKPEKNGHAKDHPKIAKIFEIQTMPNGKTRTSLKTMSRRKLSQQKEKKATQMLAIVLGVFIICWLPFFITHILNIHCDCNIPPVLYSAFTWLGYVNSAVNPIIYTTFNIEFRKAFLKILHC
Summary of the method: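 HEK293 cells stably expressing DRD2 were cultured 24 h at 37 C, then given Ro20-1724 (0.1 mM final) and compounds for 10 min at room temperature. NKH477 (200nM) was then added for 30 min. cAMP was read by HTRF.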

[18] = target: D(2) dopamine receptor (Homo sapiens) (UniProt P14416); test: Dopamine D2 receptor (DRD2) small molecule antagonists, cell-based qHTS assay (AID 1963595; active = well fitted inhibition curve with a large enough effect in the signal ratio in the repeat runs, with a control signal flat; the % refers to the signal ratio)
Summary of the method: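 Readout: HTRF cAMP, cAMP-d2 competing with cellular cAMP for anti-cAMP cryptate, read after 1 h. Cells: DRD2-HEK293. Conditions: 0.1 mM Ro20-1724, 12 nM quinpirole, 200 nM NKH477, 30 min RT.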

Measured: Potency

C1COCO1
inactive: all assays above

CC(C)(C)C(=O)CCc1ccc(Cl)cc1
inactive: all assays above

CCN[C@H]1C[C@H](C)S(=O)(=O)c2sc(S(N)(=O)=O)cc21
not listed: [18]
inactive: all other assays above

CCNC(=O)NCc1cccc(Cl)c1
inactive: all assays above

CC(C)(C)c1ccc(N)cc1
inactive: all assays above

Cc1c(Cl)cccc1Cl
inactive: all assays above

COC(Cc1ccccc1)OC
inactive: all assays above

[Ca+2]
inactive: all assays above

COc1nccnc1NS(=O)(=O)c1ccc(N)cc1
inactive: all assays above

CCc1ccccc1
inactive: all assays above

CCCCC(CC)C(=O)OCCOCCOCCOCCOC(=O)C(CC)CCCC (configuration not stated)
inactive: all assays above

O=[N+]([O-])c1ccc(Cl)cc1Cl
inactive: all assays above

CCCCCCCCCCC=O
inactive: all assays above

CC(C)(CO)[N+](=O)[O-]
inactive: all assays above

c1cc(CCCc2ccncc2)ccn1
inactive: all assays above

C=C1CC[C@H]2C[C@@H]1C2(C)C
inactive: all assays above
